ELG1 repair inh – inhibitors of ELG1-dependent DNA repair in HEK293T cells. Potency, µM (titrated, usually from 46.1 µM), actives largely listed as inhibitors. 330,000 compounds, 2.3% hits. HEK293T ELG1-luciferase reporter, luminescence, 16 h; DNA damage induced by 5-fluorouridine; further: nearly all actives have a fitted effect of over 55% in size
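Overnight (16 hr) co-exposure of 2,000 cells/well to 5-fluorouridine and compound at 37 °C preceded detection. Luciferase was quantified via ONE-Glo luminescence; loss of signal denotes inhibition.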
Nrf2 block – Nrf2 pathway inhibition; 360,000 compounds, 2.1% hits; Potency, µM (top dose mostly 46 µM), actives largely listed as inhibitors; AID 504444; A549 ARE-Fluc reporter, luciferase luminescence, 18-24 h; further: nearly all actives have a fitted effect of over 60% in size
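Nrf2 activity is the BugLite luminescence, read 15 min after reagent at room temperature, following CellTiter-Fluor cytotoxicity readout (30 min, 37C). Compound titrations were applied for 18-24 h to 5000 A549 ARE_Fluc cells/well in 5% FBS OPTI-MEM.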
Nrf2 ARE act – activators of Nrf2 (ARE) signaling. AREc32 ARE-luciferase reporter (MCF7-derived line), luminescence, 24 h. Potency, µM (doses to about 46.1 µM), hits mostly activators. 410,000 compounds, 0.31% hits; further: nearly all actives have a fitted effect of over 65% in size
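ARE activation measured as luciferase luminescence (Steady-Glo, 30 min RT) in AREc32_Fluc cells after 24 hr compound exposure at 37 deg C, 5% CO2; cells seeded overnight at 1000/well in OPTI-MEM, 5% FBS.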
A549 tox – counter-screen for Nrf2 inhibitors: cytotoxicity in A549 cells; 390,000 compounds, 0.16% hits; A549 ARE-Fluc cells, CellTiter-Fluor viability, 18-24 h; AID 504648; Potency, µM (doses to about 46 µM), hits mostly inhibitors
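A549 ARE_Fluc cells in 5% FBS OPTI-MEM were exposed to compounds in concentration-response for 18-24 h at 37 deg C. Viability was read by CellTiter-Fluor fluorescence (Ex 405/Em 525) after 30 min, before the luciferase read.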
ELG1 FLuc counter – luciferase inhibition in cell-free luciferin readout for ELG1 hits; 350 compounds, 3% hits; cell-free firefly luciferase luminescence counter-screen, ViewLux; shares compounds with ELG1 repair inh; Potency, µM (doses to about 46.1 µM), actives largely listed as inhibitors
ELG1-Luc inh – inhibits ELG1-dependent DNA repair in HEK293T cells, confirmed | 670 compounds, 68% hits | HEK293T ELG1-luciferase levels, luminescence; cells co-treated with 5-fluorouridine | Potency, µM (series often up to 46.1 µM), usual class: inhibitors | shares compounds with ELG1 repair inh; further: nearly all actives have a fitted effect of over 55% in size
Target sequence (Q96QE3 whole entry, looked up): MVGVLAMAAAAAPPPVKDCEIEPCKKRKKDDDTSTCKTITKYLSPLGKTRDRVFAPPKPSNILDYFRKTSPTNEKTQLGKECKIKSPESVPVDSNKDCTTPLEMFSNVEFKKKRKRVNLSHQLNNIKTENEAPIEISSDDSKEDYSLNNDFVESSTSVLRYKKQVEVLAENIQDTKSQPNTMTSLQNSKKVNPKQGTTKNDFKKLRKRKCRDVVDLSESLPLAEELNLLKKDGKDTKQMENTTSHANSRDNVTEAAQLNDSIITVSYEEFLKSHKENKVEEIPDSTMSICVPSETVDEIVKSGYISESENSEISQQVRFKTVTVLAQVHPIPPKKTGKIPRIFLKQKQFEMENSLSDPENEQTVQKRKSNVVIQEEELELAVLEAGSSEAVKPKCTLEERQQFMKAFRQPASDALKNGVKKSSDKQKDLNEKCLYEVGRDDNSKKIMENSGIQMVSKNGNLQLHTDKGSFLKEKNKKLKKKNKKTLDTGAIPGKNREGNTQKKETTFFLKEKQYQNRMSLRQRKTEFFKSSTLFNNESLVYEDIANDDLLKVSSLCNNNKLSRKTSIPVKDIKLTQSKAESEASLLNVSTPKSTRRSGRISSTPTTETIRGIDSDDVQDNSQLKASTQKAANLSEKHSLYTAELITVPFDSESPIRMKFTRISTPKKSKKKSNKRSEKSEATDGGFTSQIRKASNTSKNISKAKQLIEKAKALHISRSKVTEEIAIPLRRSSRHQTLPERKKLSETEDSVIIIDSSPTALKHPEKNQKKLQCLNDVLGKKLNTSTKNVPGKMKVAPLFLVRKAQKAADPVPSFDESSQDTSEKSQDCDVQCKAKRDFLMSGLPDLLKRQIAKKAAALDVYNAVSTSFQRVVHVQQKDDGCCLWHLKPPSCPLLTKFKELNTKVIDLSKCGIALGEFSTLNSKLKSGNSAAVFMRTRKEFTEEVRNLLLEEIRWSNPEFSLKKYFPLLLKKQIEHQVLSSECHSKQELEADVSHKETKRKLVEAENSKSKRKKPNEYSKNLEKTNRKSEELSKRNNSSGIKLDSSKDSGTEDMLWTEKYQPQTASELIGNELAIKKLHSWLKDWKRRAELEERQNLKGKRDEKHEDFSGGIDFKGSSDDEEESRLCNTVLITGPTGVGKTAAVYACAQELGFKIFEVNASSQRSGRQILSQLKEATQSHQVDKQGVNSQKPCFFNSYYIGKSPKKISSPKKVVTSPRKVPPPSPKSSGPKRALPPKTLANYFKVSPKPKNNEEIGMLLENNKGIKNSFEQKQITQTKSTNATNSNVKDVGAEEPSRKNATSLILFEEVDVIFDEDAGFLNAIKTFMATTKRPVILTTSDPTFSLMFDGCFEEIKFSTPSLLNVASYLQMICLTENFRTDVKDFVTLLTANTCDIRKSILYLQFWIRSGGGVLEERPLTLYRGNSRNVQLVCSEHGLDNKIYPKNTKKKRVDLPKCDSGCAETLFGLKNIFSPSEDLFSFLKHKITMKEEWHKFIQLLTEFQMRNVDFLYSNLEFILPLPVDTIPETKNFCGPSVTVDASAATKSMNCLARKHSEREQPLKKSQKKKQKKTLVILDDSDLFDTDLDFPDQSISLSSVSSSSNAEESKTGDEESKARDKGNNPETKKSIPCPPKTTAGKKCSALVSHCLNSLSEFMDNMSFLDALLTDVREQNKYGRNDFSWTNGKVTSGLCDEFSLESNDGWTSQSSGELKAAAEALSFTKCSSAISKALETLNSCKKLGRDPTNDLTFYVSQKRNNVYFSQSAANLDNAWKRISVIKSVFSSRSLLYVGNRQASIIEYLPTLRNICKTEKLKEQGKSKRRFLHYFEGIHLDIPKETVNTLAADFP
ELG1 MMS Luc – confirmation of human ELG1 repair inhibitors, MMS stimulated. HEK293T luciferase-tagged ELG1 level, MMS stimulated. shares compounds with ELG1 repair inh. Potency, µM (top dose mostly 46.1 µM), most hits filed as inhibitors. 670 compounds, 53% hits; further: nearly all actives have a fitted effect of over 60% in size
ELG1 5-FU – confirmation of ELG1 repair inhibitors: viability with 5FU | shares compounds with ELG1 repair inh | cell viability with 5-FU, ELG1-dependent repair | Potency, µM (highest dose often 46.1 µM), hits mostly cytotoxic | 670 tested, under 10 active;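 further: ELG1-luc HEK293T cells cotreated with 5-fluorouridine at 10 µM final; viability measured 16 h after compound addition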
ELG1 MMS cell – confirmation of ELG1 repair inhibitors: viability with MMS; 670 compounds, 33% hits; shares compounds with ELG1 repair inh; AID 624251; Potency, µM (highest dose often 46.1 µM), most hits filed as cytotoxic; Cell viability with MMS, ELG1-dependent DNA repair;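 further: ELG1-luc HEK293T cells co-treated with 10 µM MMS; viability read 16 h after compound addition; nearly all actives have a fitted effect of over 60% in size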
Cell viab unstim – affects unstimulated cell viability, ELG1 hit counter-screen; shares compounds with ELG1 repair inh; cell viability counter-screen, unstimulated, luminescence; Potency, µM (doses to about 45.9 µM), usual class: cytotoxic; 900 compounds, 8% hits; AID 624252;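 further: compound exposure lasted 16 hours before reading; nearly all actives have a fitted effect of over 55% in size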
FLuc biochem – counter-screen for ELG1 repair inhibitors: firefly luciferase inhibition. purified firefly luciferase, luminescence counter-screen. AID 624253. shares compounds with ELG1 repair inh. Potency, µM (series often up to 57.5 µM), usual class: inhibitors. 350 compounds, 10% hits
Each line names hits and unclear results; the compound was inactive in the other large screens (follow-up assays come after a bar, where shown). An excerpt weighted towards active compounds, which were near 3.7% of everything screened. The call rests on the fitted dose curve; in most records, active means well fitted curve in the direction sought with a large enough effect; inconclusive means small, poorly fitted or top-dose-only effect, or another doubt; inactive means no such curve, though single readings can be large; an effect the other way counts as inactive or inconclusive.

COc1cc(/C=C/C(=O)Nc2ccc3nc4n(c(=O)c3c2)CCCC4)cc(OC)c1OC	ELG1 repair inh 4.6µM | ELG1-Luc inh 2.8µM | ELG1 MMS Luc 10µM | ELG1 5-FU inconclusive | ELG1 MMS cell inactive | Cell viab unstim inactive
COc1cc2c(cc1OC)C(COc1ccc3c(C)cc(=O)oc3c1)N(C(=O)c1ccco1)CC2 (configuration not stated)	ELG1 repair inh 2.3µM | ELG1 FLuc counter inactive | ELG1-Luc inh 5.6µM | ELG1 MMS Luc 22µM | ELG1 5-FU inactive | ELG1 MMS cell inconclusive | Cell viab unstim inconclusive | FLuc biochem inactive
CCc1c(C)nc2cc(-c3cc(OC)cc(OC)c3)nn2c1N1CCN(CCN2CCOCC2)CC1	ELG1 repair inh 2.59µM | ELG1-Luc inh 4.45µM | ELG1 MMS Luc inconclusive | ELG1 5-FU inconclusive | ELG1 MMS cell inactive | Cell viab unstim inactive
O=C(C[n+]1ccc(-c2nnc3n2CCC3)cc1)c1ccc(Cl)cc1	none
NC(=O)c1ccc(N2CCN(c3ccc(O)cc3)CC2)c([N+](=O)[O-])c1	ELG1 repair inh 4.11µM, Nrf2 block 18.4µM | ELG1-Luc inh 6.28µM | ELG1 MMS Luc inactive | ELG1 5-FU inconclusive | ELG1 MMS cell inconclusive | Cell viab unstim inactive
Cn1cccc1C(=O)OCC(=O)c1c[nH]c2ccccc12	ELG1 repair inh inconclusive, Nrf2 block inconclusive | Cell viab unstim inactive
Cc1ccc(NNC(=O)c2cc(C)on2)c(C)c1	ELG1 repair inh inconclusive
Cc1cccc(N(C(=O)CNC(=O)c2ccco2)C(C(=O)NC2CCCCC2)c2cccnc2)c1 (configuration not stated)	none
COc1ccc(-c2cc3cc4c(cc3cn2)OCO4)cc1	ELG1 repair inh inconclusive, Nrf2 block inconclusive | ELG1 FLuc counter inactive | Cell viab unstim inconclusive | FLuc biochem 0.41µM
COC(=O)c1[nH]c2ccc(C)cc2c1NC(=O)C(C)N1CCN(C2CCCCC2)CC1 (configuration not stated)	none | ELG1 FLuc counter inactive | ELG1-Luc inh 1.1µM | ELG1 MMS Luc inconclusive | ELG1 5-FU inactive | ELG1 MMS cell inactive | Cell viab unstim inconclusive | FLuc biochem inactive
Cc1cc(Nc2cccc(F)c2)nc(NCc2ccccc2)n1	Nrf2 block inconclusive, A549 tox inconclusive
COC(=O)Cn1c2[n+](c3ccccc31)CC(O)CS2 (configuration not stated)	ELG1 repair inh inconclusive | ELG1 FLuc counter inactive | ELG1-Luc inh inactive | ELG1 MMS Luc inactive | ELG1 5-FU inactive | ELG1 MMS cell inactive | Cell viab unstim inactive | FLuc biochem inactive
Cc1ccc(-c2cc(-c3ccco3)c(C#N)c(=O)[nH]2)cc1	none
O=C(CSc1nnc(-c2cccnc2)o1)Nc1ccccn1	ELG1 repair inh inconclusive | ELG1 FLuc counter inactive | Cell viab unstim inconclusive | FLuc biochem inactive
COc1cc(OC)c2c(-c3cccc(-c4ccc(C#N)cc4)c3)cc(=O)oc2c1	ELG1 repair inh 4.61µM | ELG1-Luc inh inconclusive | ELG1 MMS Luc 7.91µM | ELG1 5-FU inconclusive | ELG1 MMS cell 7.05µM | Cell viab unstim inconclusive
c1ccc(-c2cc3cc4c(cc3cn2)OCO4)cc1	ELG1 repair inh inconclusive, Nrf2 block inconclusive, A549 tox inconclusive | Cell viab unstim inconclusive
COc1ccc2c(c1OC)C(=O)N1c3ccccc3C(=O)N(c3ccc(F)cc3)C21 (configuration not stated)	ELG1 repair inh inconclusive, Nrf2 block inconclusive | ELG1 FLuc counter inconclusive | ELG1-Luc inh 5µM | ELG1 MMS Luc 7.9µM | ELG1 5-FU inactive | ELG1 MMS cell inconclusive | Cell viab unstim inconclusive | FLuc biochem inactive
CC1CCCCC1NC(=O)CN1C(=O)NC(C)(c2ccc(OC(F)F)cc2)C1=O (configuration not stated)	none | ELG1 FLuc counter inactive | Cell viab unstim inactive | FLuc biochem inactive
COc1ccc(-c2nc3ccc(NC(=O)COC(C)=O)cc3c(=O)n2Cc2ccccc2)cc1COc1ccc(NC(C)=O)cc1	Nrf2 block inconclusive (no result: ELG1 repair inh, Nrf2 ARE act)
O=C(C1CCCN1S(=O)(=O)c1cccc2cccnc12)N1CCn2c1nc1ccccc12 (configuration not stated)	none
O=C(C[C@@H]1C/C=C/CC[C@@H](Cc2ccc(F)cc2)C(=O)OCCNC1=O)N[C@H](CO)Cc1ccccc1	none
Cc1ccc(-c2nc(NC(=O)c3cc(C(C)(C)C)nn3C)sc2C)cc1Cl	ELG1 repair inh 4.6µM, Nrf2 block 21µM | ELG1-Luc inh inconclusive | ELG1 MMS Luc inactive | ELG1 5-FU inactive | ELG1 MMS cell inconclusive | Cell viab unstim inconclusive
COCCNc1oc(-c2ccc(COc3ccc(OC)cc3)o2)nc1C#N	Nrf2 block inconclusive (no result: ELG1 repair inh)
COC(=O)c1ccc(Cn2c(SCc3ccc(F)cc3)nc3ccncc32)cc1	none (no result: ELG1 repair inh)
Cc1cc(C)n(CCC(=O)N/N=C/c2ccc(O)cc2)n1	none
CCOCCCNC(=O)C1CCN(c2cc(C)nc3c(-c4ccc(OC)c(OC)c4)c(C)nn23)CC1	ELG1 repair inh 2.6µM, Nrf2 block inconclusive | ELG1-Luc inh inconclusive | ELG1 MMS Luc inactive | ELG1 5-FU inconclusive | ELG1 MMS cell inactive | Cell viab unstim inactive
CC(=O)N1CCN(S(=O)(=O)c2cccc(C(=O)NNC(=O)Cn3nc(C)cc3C)c2)CC1	none
COc1cc(C(=O)OC2CSCC2NC(=O)c2ccccc2)cc(OC)c1OC (configuration not stated)	ELG1 repair inh 4.1µM | ELG1-Luc inh 10µM | ELG1 MMS Luc inactive | ELG1 5-FU inconclusive | ELG1 MMS cell inconclusive | Cell viab unstim inconclusive
Fc1ccccc1C1CC(c2ccco2)=Nc2ccccc2S1 (configuration not stated)	ELG1 repair inh inconclusive, Nrf2 ARE act inconclusive
O=C(CSc1nnc(-c2csc3c2CCCC3)o1)Nc1ccccc1	ELG1 repair inh inconclusive, Nrf2 block inconclusive | ELG1 FLuc counter inactive | Cell viab unstim inconclusive | FLuc biochem inactive

Screening results as filed in PubChem.
